Laboratory results reported in ChEMBL document CHEMBL3988442, “University of Dundee, Small-Polar-MMV Screening Library” (2021).
The whole screen tested about 48,000 compounds, of which about 13,000 (27%) showed an effect of 50% or more. Some of the results follow.

The compounds below were run on Wolbachia pipientis (assay: Anti-Wolbachia Cell-Based Screen). Conditions: 5 µM.
Type: functional
Set-up: scale not given: in the data most compounds retested in dose-response had high values

Question: Which “Percent Effect” value does the source give for Cc1ncsc1CCN(C)C(=O)c1ncccc1O here?
Answer: -5.816%

Question: For COCCS(=O)(=O)Nc1ccc(-n2nccc2C(F)(F)F)cc1, which “Percent Effect” value is on record?
Answer: 0.6513%

Question: CC(NC(=O)NCCCOc1ccccc1F)c1nncn1C (stereo unspecified) was tested. Which “Percent Effect” value did it give?
Answer: 6.488%

Question: For O=C(Nc1ncn(CC(=O)N2CCCCCC2)n1)C1CCCO1 (stereo unspecified), which “Percent Effect” value is on record?
Answer: -2.557%

Question: COC(=O)N1CCC2(CC1)N=C(CCC(C)C)NC2=O was tested. Which “Percent Effect” value did it give?
Answer: -0.8032%

Question: Which “Percent Effect” value does the source give for CS(=O)(=O)NCCNC(=O)NC1(c2ccc(Cl)cc2)CCC1 here?
Answer: -10.79%

Question: For O=C(O)C(F)(F)F.O=C1COC2(CCN(Cc3cccs3)CC2)CN1c1ccsc1, which “Percent Effect” value is on record?
Answer: 102.1%

Question: CS(=O)(=O)NC1CCCN(C(=O)NCc2cc[nH]n2)C1 (stereo unspecified) was tested. Which “Percent Effect” value did it give?
Answer: -1.074%

Question: Which “Percent Effect” value does the source give for Cc1c(NCCOCC(F)(F)F)cccc1C(=O)N1CCCC1 here?
Answer: 1.47%

Question: CS(=O)(=O)N1CCC(NC(=O)COc2cccc(Cl)c2)CC1 was tested. Which “Percent Effect” value did it give?
Answer: 141.5%

Question: Which “Percent Effect” value does the source give for Cc1ccc(F)cc1S(=O)(=O)NCc1cccc(CS(C)(=O)=O)c1 here?
Answer: -14.38%

Question: For Cc1ccc(F)c(S(=O)(=O)N2CCCC2c2ccncc2)c1 (stereo unspecified), which “Percent Effect” value is on record?
Answer: 113.4%

Question: Which “Percent Effect” value does the source give for Fc1cnc(N2CCCn3c(nnc3Cn3cccn3)C2)nc1 here?
Answer: -21.77%

Question: CN1C(=O)CC(C(=O)O)C12CCN(Cc1ccc(Cl)cc1F)CC2 (stereo unspecified) was tested. Which “Percent Effect” value did it give?
Answer: 5.202%

Question: For O=C(c1cnccn1)N1CCC2(CC1)C(=O)NCC2c1ccccc1 (stereo unspecified), which “Percent Effect” value is on record?
Answer: -11.37%

Question: With CCN(CC)S(=O)(=O)c1ccc2c(c1)N(Cc1ccccn1)C(=O)CS2 as the compound, how does the “Percent Effect” value read?
Answer: 124.5%

Question: Which “Percent Effect” value does the source give for Cc1nn(CC(=O)n2cccn2)c(C)c1I here?
Answer: 112.6%

Question: Cc1nc(CN2CCCN(Cc3nc4c(F)cccc4[nH]3)CC2)no1 was tested. Which “Percent Effect” value did it give?
Answer: 93.2%

Question: With COCC(=O)N1CCN(C)c2ncccc2C1 as the compound, how does the “Percent Effect” value read?
Answer: 4.839%

Question: Which “Percent Effect” value does the source give for Cc1noc(C)c1C(=O)NCCN1CCOCC1 here?
Answer: 15.76%

Question: For Cn1cnc2c1CCN(CC(=O)N(Cc1ccccc1F)C1CC1)C2, which “Percent Effect” value is on record?
Answer: -0.08141%

Question: How did the “Percent Effect” value turn out when CCOCC1c2c(ncn2C(C)C)CCN1C(=O)CC (stereo unspecified) was run?
Answer: -9.692%

Question: For COc1ccnc(CN2CCC=C(C(C)NC(C)=O)C2)c1OC (stereo unspecified), which “Percent Effect” value is on record?
Answer: -37.4%

Question: With CN1CCN(CCCNC(=O)C2CCCCC2)CC1 as the compound, how does the “Percent Effect” value read?
Answer: -13.83%

Question: With N[C@@H](Cc1c[nH]cn1)C(=O)N1CCC(Oc2ccc(Cl)cc2)CC1 as the compound, how does the “Percent Effect” value read?
Answer: 129.2%

Question: Which “Percent Effect” value does the source give for COCCOCCC(=O)N1CCC(c2ccccc2C)C1 (stereo unspecified) here?
Answer: -9.058%

Question: Cc1ccc(NCc2ccco2)cc1N1CCOC1=O was tested. Which “Percent Effect” value did it give?
Answer: -6.269%

Question: Which “Percent Effect” value does the source give for CCc1nnc(N2CCN(CCc3ccccc3)C(=O)C2)o1 here?
Answer: -17.07%

Question: How did the “Percent Effect” value turn out when COc1cccc(-c2nccnc2C2CCN(C(C)=O)CC2)c1 was run?
Answer: -11.4%

Question: How did the “Percent Effect” value turn out when Cc1ncc2c(n1)CN(CC(=O)Nc1cc(C)on1)CC2 was run?
Answer: 138%

Question: With OCCCN1CCCC1c1ccc(Br)cc1 (stereo unspecified) as the compound, how does the “Percent Effect” value read?
Answer: -3.155%

Question: For Cc1noc(C)c1CNc1cccc(C(=O)N(C)c2ccccc2)c1, which “Percent Effect” value is on record?
Answer: 8.742%

Question: O=C(C1CCCN1Cc1nc(-c2ccco2)no1)N1CCSCC1 (stereo unspecified) was tested. Which “Percent Effect” value did it give?
Answer: 97.23%

Question: Cn1nccc1-c1nc2c(cc1C(=O)O)CCN(CC1CC1)CC2 was tested. Which “Percent Effect” value did it give?
Answer: -6.641%

Question: Which “Percent Effect” value does the source give for COCCN1CCc2cc(C(=O)N(C)C)c(NCC3CC3)nc2CC1.O=C(O)C(F)(F)F.O=C(O)C(F)(F)F here?
Answer: 1.501%

Question: How did the “Percent Effect” value turn out when CC(C)c1nc2n(n1)CC(NCC(=O)NCCC1=CCCCC1)CC2 (stereo unspecified) was run?
Answer: -9.722%

Question: With C=C(C)COc1cccc(C(=O)NCCCc2nnn[nH]2)c1 as the compound, how does the “Percent Effect” value read?
Answer: 109%

Question: How did the “Percent Effect” value turn out when CN1CCOC(CN(C(=O)CCc2ccco2)c2nccs2)C1 (stereo unspecified) was run?
Answer: 89.12%

Question: For COc1cccc(C2CCN2C(=O)c2cnccn2)c1 (stereo unspecified), which “Percent Effect” value is on record?
Answer: -9.896%

Question: CC(C)Cn1cc(NC(=O)N2CCOC(c3ccccc3)C2)cn1 (stereo unspecified) was tested. Which “Percent Effect” value did it give?
Answer: 2.646%

Question: For Cc1ccc(CNCc2cccc3cn[nH]c23)c(OC2CCOC2)c1 (stereo unspecified), which “Percent Effect” value is on record?
Answer: 1.328%

Question: For CC(=O)NC1CCCN(C(=O)CNc2cccc(C)c2Cl)C1 (stereo unspecified), which “Percent Effect” value is on record?
Answer: 6.978%

Question: Which “Percent Effect” value does the source give for CN(C)c1nc(N)nc(CN2CCC(c3ccccc3)CC2)n1 here?
Answer: -7.992%

Question: With CC(C)c1ccc(CN2CCC(CNS(=O)(=O)C3CC3)C2)cc1 (stereo unspecified) as the compound, how does the “Percent Effect” value read?
Answer: -21.58%

Question: With COc1nn(C)c2c1CCCN(C(=O)c1cscn1)C2 as the compound, how does the “Percent Effect” value read?
Answer: 93.39%

Question: CC(C)N(C)S(=O)(=O)c1ccc2c(c1)CCN(C(=O)c1cscn1)C2 was tested. Which “Percent Effect” value did it give?
Answer: 99.31%

Question: For Cc1nc(C#N)c(N2CCC(c3nc(-c4ccc(F)cc4)no3)CC2)o1, which “Percent Effect” value is on record?
Answer: 10.17%

Question: With COCCn1cc(C(=O)N2CCCC2c2cnn(C)c2)ccc1=O (stereo unspecified) as the compound, how does the “Percent Effect” value read?
Answer: -26.74%

Question: Which “Percent Effect” value does the source give for Cc1cc(C(=O)N2CCc3nnc(N(C)C)cc3C2)c(C)n1C1CC1 here?
Answer: 2.988%

Question: How did the “Percent Effect” value turn out when CC(C(=O)NCCOc1ccc2c(c1)OCO2)n1cncn1 (stereo unspecified) was run?
Answer: 5.572%

Question: For CCN(CC(=O)NC(C)C)C(=O)C(C)(C)c1ccc2c(c1)OCCO2, which “Percent Effect” value is on record?
Answer: -2.563%
